# Counter-ions that a name gives are not always drawn.
# Tested on: E18 rat cortical neuron-glia co-culture
# Assay: myelination (MBP fiber length per Olig2+ nucleus), % of 1 µM DAPT response (DMSO = 0) (% of DAPT); higher = more myelination, active = 50 or more
# Conditions: 1 µM; treatment time: 8 days (DIV5-DIV13)
# Procedure, shortened: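 Myelination, expressed as continuous straight MBP fiber length per Olig2+ nucleus, was normalised to 0.1 % DMSO as 0 and a 1 µM positive control as 100. The cultures were primary E18 rat cortical co-cultures dissociated with papain and plated at 20,000 cells/well on poly-d-lysine/laminin-coated 96-well plates. They received library compounds at 1 or 5 µM in myelination medium between DIV5 and DIV13. Analysis covered four 10X fields per well in duplicate wells after 4 % paraformaldehyde fixation and immunostaining for MBP and Olig2 with DAPI.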
row,SMILES,myelination
1,CS(=O)(=O)c1ccc(-c2cc(Br)sc2-c2ccc(F)cc2)cc1,8.65 (inactive)
2,CC/C(=C(\c1ccccc1)c1ccc(OCCN(C)C)cc1)c1ccccc1 [Tamoxifen],-18.7 (inactive)
3,Cc1c(C(=O)NN2CCCCC2)nn(-c2ccc(Cl)cc2Cl)c1-c1ccc(I)cc1,17.6 (inactive)
4,COC1=C(OC)C(=O)C(CCCCCCCCCCO)=C(C)C1=O [Idebenone],-12.8 (inactive)
5,Clc1ccc(COC(Cn2ccnc2)c2ccc(Cl)cc2Cl)c(Cl)c1 (configuration not stated) [Miconazole],-12.3 (inactive)
6,CN(CCOc1ccc(CC2SC(=O)NC2=O)cc1)c1ccccn1 (configuration not stated) [Rosiglitazone maleate],-26.2 (inactive)
7,CCN(CC)CCOc1ccc(C(=C(Cl)c2ccccc2)c2ccccc2)cc1 [Clomiphene],-33.9 (inactive)
8,Cc1c2oc3c(C)ccc(C(=O)N[C@@H]4C(=O)N[C@H](C(C)C)C(=O)N5CCC[C@H]5C(=O)N(C)CC(=O)N(C)[C@@H](C(C)C)C(=O)O[C@@H]4C)c3nc-2c(C(=O)N[C@@H]2C(=O)N[C@H](C(C)C)C(=O)N3CCC[C@H]3C(=O)N(C)CC(=O)N(C)[C@@H](C(C)C)C(=O)O[C@@H]2C)c(N)c1=O [Dactinomycin],< -33.5 (inactive)
9,CCOC(=O)C1=C(C)NC(C)=C(C(=O)OCC)C1c1ccccc1/C=C/C(=O)OC(C)(C)C [Lacidipine],-18.6 (inactive)
10,CC[C@H]1OC(=O)[C@H](C)[C@@H](O[C@H]2C[C@@](C)(OC)[C@@H](O)[C@H](C)O2)[C@H](C)[C@@H](O[C@@H]2O[C@H](C)C[C@H](N(C)C)[C@H]2O)[C@](C)(O)C[C@@H](C)C(=O)[C@H](C)[C@@H](O)[C@]1(C)O [Erythromycin],-11.1 (inactive)
11,CCCCc1nc(Cl)c(CO)n1Cc1ccc(-c2ccccc2-c2nnn[nH]2)cc1 [Losartan],-14.1 (inactive)
12,C[C@@H]1CN(CCCn2c3ccccc3c3ccccc32)C[C@H](C)N1 [Rimcazole],-12.2 (inactive)
13,CN(C)CCOc1ccc(/C(=C(/CCCl)c2ccccc2)c2ccccc2)cc1 [Toremifene],3.19 (inactive)
14,CSc1ccc2c(c1)N(CCC1CCCCN1C)c1ccccc1S2 (configuration not stated) [Thioridazine],-11.4 (inactive)
15,C=C(CC)C(=O)c1ccc(OCC(=O)O)c(Cl)c1Cl [Ethacrynic Acid],32.2 (inactive)
16,CC#C[C@]1(O)CC[C@H]2[C@@H]3CCC4=CC(=O)CCC4=C3[C@@H](c3ccc(N(C)C)cc3)C[C@@]21C [Mifepristone],-23 (inactive)
17,Cc1cccc(C)c1NC(=O)C(C)N (configuration not stated) [Tocainide],-15 (inactive)
18,CN1CCN(C2=Nc3cc(Cl)ccc3Nc3ccccc32)CC1 [Clozapine],-14.8 (inactive)
19,Cc1cccc(CN2CCN(C(c3ccccc3)c3ccc(Cl)cc3)CC2)c1 (configuration not stated) [Meclizine],-29.8 (inactive)

row,SMILES,myelination
1,Nc1nc(O)c2ncn(CCC(CO)CO)c2n1 [Penciclovir],3 (inactive)
2,C[C@@H]1C[C@H]2[C@@H]3CCC4=CC(=O)C=C[C@]4(C)[C@@]3(F)[C@@H](O)C[C@]2(C)[C@@]1(O)C(=O)CO [Dexamethasone],-36.6 (inactive)
3,OCCN1CCN(CCCN2c3ccccc3Sc3ccc(C(F)(F)F)cc32)CC1 [Fluphenazine],3 (inactive)
4,COC(=O)C1=C(C)NC(C)=C(C(=O)OCC(C)C)C1c1ccccc1[N+](=O)[O-] (configuration not stated) [Nisoldipine],-11.1 (inactive)
5,CC1(C)O[C@@H]2C[C@H]3[C@@H]4CCC5=CC(=O)C=C[C@]5(C)[C@@]4(F)[C@@H](O)C[C@]3(C)[C@]2(C(=O)CO)O1 [Azmacort],-5.49 (inactive)
6,CNCCC(Oc1ccc(C(F)(F)F)cc1)c1ccccc1 (configuration not stated) [Fluoxetine hydrochloride],-1.16 (inactive)
7,COc1cccc2c1C(=O)c1c(O)c3c(c(O)c1C2=O)C[C@@](O)(C(=O)CO)C[C@@H]3O[C@H]1C[C@H](N)[C@H](O)[C@H](C)O1 [Adriamycin],< -51.2 (inactive)
8,O=c1c(O[C@@H]2O[C@H](CO)[C@H](O)[C@H](O)[C@H]2O)c(-c2ccc(O)c(O)c2)oc2cc(O)cc(O)c12 [Hyperoside],-69.1 (inactive)
9,CCc1c2c(nc3ccc(OC(=O)N4CCC(N5CCCCC5)CC4)cc13)-c1cc3c(c(=O)n1C2)COC(=O)[C@]3(O)CC [Irinotecan],255 (active)
10,CCCCCNC(=N)N/N=C/c1c[nH]c2ccc(OC)cc12 [Tegaserod],-17.1 (inactive)
11,CN1[C@@H]2CC[C@H]1C[C@@H](OC(c1ccccc1)c1ccccc1)C2 [Benzatropine],< -84.9 (inactive)
12,O=c1c(-c2ccccc2)c1-c1ccccc1 [Diphenylcyclopropenone],-43.4 (inactive)
13,CC(C)(C)NC(=O)[C@@H]1C[C@@H]2CCCC[C@@H]2CN1C[C@@H](O)[C@H](Cc1ccccc1)NC(=O)[C@H](CC(N)=O)NC(=O)c1ccc2ccccc2n1 [Saquinavir],3.19 (inactive)
14,CN(CCCN1c2ccccc2CCc2ccccc21)CC(=O)c1ccc(Cl)cc1 [Lofepramine],-18.3 (inactive)
15,OCCN1CCN(CCCN2c3ccccc3Sc3ccc(Cl)cc32)CC1 [Perphenazine],-21.7 (inactive)
16,CC=CC(=O)N(CC)c1ccccc1C [Crotamiton],-16.8 (inactive)
17,NNCCc1ccccc1 [Phenelzine],-25.5 (inactive)
18,CC(C)c1ccc2c(c1)c(SC(C)(C)C)c(CC(C)(C)C(=O)O)n2Cc1ccc(Cl)cc1,-5.83 (inactive)

# Reference: the supplement of paper PMC4840960
